TEAD-YAP block = TEAD-YAP interaction inhibition | HEK-TIYL cells, TEAD-Gal4/YAP UAS-luciferase luminescence | 640,000 compounds, 1.4% hits | inhibition, % at 9.12 µM | AID 1259422; in the data active means inhibition above about 32%;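 further: 0% = median of test compound wells and 100% = reference inhibitor wells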
FBW7 act = activators of human E3 ligase FBW7; 650,000 compounds, 0.13% hits; AlphaScreen FBW7–phospho-cyclin E peptide binding, activator screen; AID 1259310; normalized activity (activation), % at 26.1 µM; Q969H0; in the data active means normalized activity above about 1.9%;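 further: purified mutant Fbw7 with reduced substrate affinity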
Target sequence (Q969H0 whole entry, looked up): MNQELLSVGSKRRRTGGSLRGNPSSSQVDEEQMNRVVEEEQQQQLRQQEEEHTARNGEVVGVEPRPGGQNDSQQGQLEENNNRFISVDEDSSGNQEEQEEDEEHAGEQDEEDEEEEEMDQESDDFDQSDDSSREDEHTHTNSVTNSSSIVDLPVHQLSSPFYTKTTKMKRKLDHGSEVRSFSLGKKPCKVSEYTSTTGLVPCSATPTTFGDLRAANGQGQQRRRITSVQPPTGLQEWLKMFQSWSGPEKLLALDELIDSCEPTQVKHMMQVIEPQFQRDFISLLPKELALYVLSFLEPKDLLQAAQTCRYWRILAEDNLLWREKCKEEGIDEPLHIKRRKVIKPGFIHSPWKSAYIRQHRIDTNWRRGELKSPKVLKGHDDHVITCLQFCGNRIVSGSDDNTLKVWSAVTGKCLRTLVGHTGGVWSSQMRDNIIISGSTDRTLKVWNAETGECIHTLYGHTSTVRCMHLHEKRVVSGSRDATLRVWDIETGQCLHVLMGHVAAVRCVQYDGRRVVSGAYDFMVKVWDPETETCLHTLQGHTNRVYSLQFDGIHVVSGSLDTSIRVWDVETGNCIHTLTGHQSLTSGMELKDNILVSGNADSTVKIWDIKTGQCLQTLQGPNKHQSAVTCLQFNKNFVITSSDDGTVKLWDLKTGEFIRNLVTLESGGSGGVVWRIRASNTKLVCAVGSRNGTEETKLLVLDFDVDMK
MITF primary = blocks human microphthalmia-associated transcription factor | AlphaScreen MITF homodimerization, bead proximity signal | inhibition, % at 2.6 µM | 650,000 compounds, 0.91% hits; in the data active means inhibition above about 50%;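 further: 0% = vehicle wells with protein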
GPR151 ag = activators of human GPR151. Q8TDV0. activation, % at 11.2 µM. 650,000 compounds, 1% hits. PathHunter beta-arrestin GPR151 cells, luminescence; in the data active means activation above about 4.9%;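 further: 0% = median of compound wells and 100% = cells with positive control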
MITF inh conf = human MITF inhibition, confirmation. shares compounds with MITF primary. AlphaScreen MITF homodimerization, biotin/His-MITF beads. inhibition, % at 2.6 µM. 4,700 compounds, 16% hits. AID 1259372;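 active means inhibition above a cutoff derived from the DMSO control wells, cut at about 28% in these data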;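 further: 0% = MITF dimer wells with DMSO only; inhibitors lower the bead chemiluminescence by keeping MITF from dimerizing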
AS interf DR = optically interferes with AlphaScreen signal in dose response; shares compounds with MITF primary; AlphaScreen optical interference counterscreen, cell-free; IC50, µM; 480 compounds, 6% hits; AID 1259373; call rule not given here
AS interf ctr = counter-screen: compounds optically interfering with AlphaScreen | shares compounds with MITF primary | LysRS AlphaScreen counterscreen, signal interference, triplicate | 4,700 compounds, 7.6% hits | AID 1259376 | inhibition, % at 2.6 µM;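 active means inhibition above a cutoff derived from the DMSO control wells, cut at about 30% in these data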
The depositor's hits bear a star. A selection: hits, their analogues and other compounds. The true share with any hit is near 3.5%.

What do the screens show for `COc1cc(CN2CCC(c3nc(-c4ccccc4)no3)CC2)cc(OC)c1`?
TEAD-YAP block: -6; FBW7 act: 0; MITF primary: -8; GPR151 ag: -1

Results for COc1ccc2c3c(cccc13)C(=O)N(C)C2=O ?
TEAD-YAP block: -5; FBW7 act: 0; MITF primary: 67*; GPR151 ag: 0; MITF inh conf: 76*; AS interf DR: >6.5; AS interf ctr: 1

What do the screens show for `Cc1cc(NC(=O)CN2CCN(c3ccc(F)cc3)CC2)no1`?
TEAD-YAP block: -1; FBW7 act: 0; MITF primary: 54*; GPR151 ag: 0; MITF inh conf: 4; AS interf ctr: 3

How did COc1ccc(-c2nnc3n2N=C(c2ccccc2)CS3)cc1 do in these assays?
TEAD-YAP block: 0; FBW7 act: 0; MITF primary: 14; GPR151 ag: -1

How did COc1ccc(CN2CCN(Cc3cccc(F)c3)CC2)c(OC)c1 do in these assays?
TEAD-YAP block: -2; FBW7 act: 1; MITF primary: 85*; GPR151 ag: -2; MITF inh conf: 4; AS interf ctr: 14

How did Cc1cc(Br)ccc1OCCOCCn1ccnc1 do in these assays?
TEAD-YAP block: -6; FBW7 act: 0; MITF primary: 63*; GPR151 ag: -2; MITF inh conf: 3; AS interf ctr: 8

How did COc1cc(CN2CCN(C3CCN(Cc4ccccc4)CC3)CC2)cc(OC)c1O do in these assays?
TEAD-YAP block: 3; FBW7 act: 0; MITF primary: 63*; GPR151 ag: -1; MITF inh conf: -6; AS interf ctr: 7

Results for Cc1ccc2nc(C)c(C(=O)N3CCCC3)n2c1 ?
TEAD-YAP block: 5; FBW7 act: 0; MITF primary: -2; GPR151 ag: -1

How did OCCNc1ccnc(Nc2nccc3ccccc23)n1 do in these assays?
TEAD-YAP block: -8; FBW7 act: 0; MITF primary: 71*; GPR151 ag: 0; MITF inh conf: 5; AS interf ctr: 37*

What do the screens show for `CC1CCCC(N2CCN(Cc3ccco3)CC2)C1` (stereo not drawn)?
TEAD-YAP block: -6; FBW7 act: 0; MITF primary: 74*; GPR151 ag: 0; MITF inh conf: -1; AS interf ctr: 1

How did O=C1C2CCCN2C(=O)N1c1ccc(Br)cc1 (stereo not drawn) do in these assays?
TEAD-YAP block: -8; FBW7 act: 0; MITF primary: 51*; GPR151 ag: 0; MITF inh conf: 10; AS interf ctr: 16

Results for Fc1ccc(Cn2nnnc2CN2CCN(c3ccccc3)CC2)cc1 ?
TEAD-YAP block: -6; FBW7 act: 0; MITF primary: -3; GPR151 ag: 0

Results for Nc1nc(NCc2cccc(C(F)(F)F)c2)cc(Nc2nccc3ccccc23)n1 ?
TEAD-YAP block: 12; FBW7 act: 1; MITF primary: -4; GPR151 ag: -2

What do the screens show for `Fc1ccc(N2CCN(Cc3ccccn3)CC2)cc1`?
TEAD-YAP block: 0; FBW7 act: 0; MITF primary: 63*; GPR151 ag: 1; MITF inh conf: 14; AS interf ctr: 42*

How did CC[C@H](C)[C@@H]1NC(=O)[C@H]2CN(C(=O)Nc3cccc(F)c3)CCN2C1=O do in these assays?
TEAD-YAP block: 6; FBW7 act: 0; MITF primary: 58*; GPR151 ag: 0; MITF inh conf: 75*; AS interf DR: >6.5; AS interf ctr: 4

What do the screens show for `O=C1[C@H]2CN(Cc3cccc(Cl)c3)CCN2C(=O)[C@H]2CCCN12`?
TEAD-YAP block: 14; FBW7 act: 0; MITF primary: 10; GPR151 ag: -1

How did CN(C)c1cccc(Nc2nc(NCc3ccccc3)c3ncn(-c4ccsc4)c3n2)c1 do in these assays?
TEAD-YAP block: -1; FBW7 act: 1; MITF primary: 12; GPR151 ag: 0

How did CC(=O)c1ccc(OCCCC(=O)NNC(=O)c2ccccc2)cc1 do in these assays?
TEAD-YAP block: -36; FBW7 act: 0; MITF primary: -8; GPR151 ag: -1

How did CCOc1cccc(OCCCN2CCNCC2)c1 do in these assays?
TEAD-YAP block: -15; FBW7 act: 0; MITF primary: 54*; GPR151 ag: 0; MITF inh conf: -1; AS interf ctr: -2

What do the screens show for `CC(C)CC(=O)N1CCN(Cc2ccccc2C(F)(F)F)CC1`?
TEAD-YAP block: 2; FBW7 act: 0; MITF primary: 58*; GPR151 ag: 0; MITF inh conf: 4; AS interf ctr: 17

Results for c1ccc(-c2ccccc2OCCN2CCNCC2)cc1 ?
TEAD-YAP block: -5; FBW7 act: 0; MITF primary: 66*; GPR151 ag: 0; MITF inh conf: 21; AS interf ctr: 10

Results for Cc1ccc(C(=O)/C=C/c2ccc(-c3cccc(C(F)(F)F)c3)o2)cc1 ?
TEAD-YAP block: 6; FBW7 act: 0; MITF primary: -1; GPR151 ag: 2

Results for CC1=NN(c2ccc(Cl)cc2)C(=O)/C1=C/c1c(C)c(C#N)c(=O)n(CC(=O)O)c1O ?
TEAD-YAP block: 8; FBW7 act: 0; MITF primary: 16; GPR151 ag: 0

What do the screens show for `O=C(COC(=O)c1ccc(NC(=O)c2ccc([N+](=O)[O-])cc2)cc1)c1ccc(F)cc1`?
TEAD-YAP block: 10; FBW7 act: 0; MITF primary: 10; GPR151 ag: 3

What do the screens show for `NCCNCCNCCN`?
TEAD-YAP block: 3; FBW7 act: 0; MITF primary: 91*; GPR151 ag: 0; MITF inh conf: 70*; AS interf ctr: 100*

Results for O=C(CN1CCN(C/C=C/c2ccccc2)CC1)N1CCCc2ccccc21 ?
TEAD-YAP block: 9; FBW7 act: 0; MITF primary: 85*; GPR151 ag: 0; MITF inh conf: 5; AS interf ctr: 10

How did COc1c(O)ccc(/C=N/NC(=O)COc2ccccc2C)c1[N+](=O)[O-] do in these assays?
TEAD-YAP block: -8; FBW7 act: 0; MITF primary: -5; GPR151 ag: 3

Results for NNC(=O)c1n[nH]c2c1CCCC2 ?
TEAD-YAP block: 8; FBW7 act: 0; MITF primary: 5; GPR151 ag: 0

Results for O=C(CSc1cccc2cccnc12)NNC(=O)c1cc2ccccc2o1 ?
TEAD-YAP block: 5; FBW7 act: 0; MITF primary: 7; GPR151 ag: -1

Compound activity: PubChem, The Scripps Research Institute Molecular Screening Center
